High-throughput results (PubChem)
Gal4-VP16 FLuc: counter-screen for ROR gamma inhibitors: Gal4-VP16 reporter; Drosophila S2 Gal4-VP16 UAS-luciferase, luminescence, 20 h; Potency, µM (highest dose often 53.6 µM), without a hit: top-dose activity, negative = inhibition, actives largely listed as inhibitors; actives 3.5% (n = 310,000); AID 2546;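 further: Gal4-VP16 expression switched on by copper sulfate through the metallothionein promoter; potency means the concentration at half of the fitted maximal effect; nearly all actives have a fitted effect of over 50% in size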
IL1B secr inh: blocks inflammasome-driven IL-1 beta release | activity change, % at 57.5 µM | actives 4.7% (n = 360,000) | AID 743279 | THP-1 LPS/ATP IL-1B secretion, AlphaLISA, 16 h; hits give low values; in the data active means activity change below about -50%; inconclusive means mostly about -30% to -49%
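THP-1 cells pretreated 1 hr with compounds (up to 57.5 uM final), then stimulated with LPS (250 ng/mL final) plus ATP (1.25 mM final); secreted IL-1B measured by AlphaLISA after 16 hr, decreased signal indicating inhibition.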
RORgamma inh: ROR gamma (mouse) transcription inhibition; actives 5.4% (n = 310,000); AID 2551; Potency, µM (top dose mostly 53.6 µM), for inactives: at the highest dose activity change, negative = inhibition, actives largely listed as inhibitors; Drosophila S2 Gal4-RORgamma UAS-luciferase reporter, 20 h; further: potency means the concentration at half of the fitted maximal effect; nearly all actives have a fitted effect of over 60% in size
Target sequence (P51450 whole entry, looked up, the tested form may be a part): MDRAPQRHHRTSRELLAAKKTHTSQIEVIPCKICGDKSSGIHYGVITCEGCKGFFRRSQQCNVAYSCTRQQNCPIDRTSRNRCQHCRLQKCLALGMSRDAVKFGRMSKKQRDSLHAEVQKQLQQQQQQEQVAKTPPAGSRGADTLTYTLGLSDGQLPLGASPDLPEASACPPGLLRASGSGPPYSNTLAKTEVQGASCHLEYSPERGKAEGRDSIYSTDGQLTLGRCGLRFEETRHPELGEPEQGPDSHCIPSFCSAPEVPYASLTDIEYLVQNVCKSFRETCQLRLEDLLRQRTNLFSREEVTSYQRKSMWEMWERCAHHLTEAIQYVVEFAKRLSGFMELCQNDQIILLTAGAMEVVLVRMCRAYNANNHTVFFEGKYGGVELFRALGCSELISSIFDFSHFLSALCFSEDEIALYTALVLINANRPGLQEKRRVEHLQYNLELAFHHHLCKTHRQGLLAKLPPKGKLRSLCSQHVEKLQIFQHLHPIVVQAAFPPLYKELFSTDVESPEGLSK
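Drosophila Schneider cells stably carrying a metallothionein-driven Gal4 DBD–ROR gamma fusion and a UAS-Photinus luciferase reporter were exposed to compound for 1 hr, then induced with copper sulfate (700 uM final) for 20 hr at ambient temperature before luminescence reading.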
DT40 TDP1 CPT: growth inhibition of DT40 Tdp1-/-;hTDP1 cells with camptothecin (screen for TDP1 inhibitors); chicken DT40 Tdp1-/-;hTDP1 cells + 20 nM CPT, ATP luminescence, 48 h; Potency, µM (highest dose often 46.2 µM), inactives show top-dose activity change, negative = growth inhibition, hits mostly inhibitors; actives 12% (n = 420,000); AID 686979; further: potency means the concentration at half of the fitted maximal effect; nearly all actives have a fitted effect of over 55% in size
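Cell growth measured by CellTiter-Glo luminescence after a minimum 48 h, 37 C compound exposure with 20 nM CPT in Tdp1-knockout DT40 cells stably expressing hTDP1, seeded 400/well; qHTS titration format.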
DT40 TDP1 no CPT: qHTS for Inhibitors of human tyrosyl-DNA phosphodiesterase 1 (TDP1): qHTS in cells in absence of CPT. DT40 Tdp1-/- hTDP1 cells, no CPT, ATP luminescence, 48 h. Potency, µM (series often up to 46.2 µM), for inactives: top-dose activity change, negative = growth inhibition, usual class: inhibitors. actives 15% (n = 420,000). AID 686978, 2013; further: potency means the concentration at half of the fitted maximal effect; nearly all actives have a fitted effect of over 55% in size
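Seeded 400 DT40-hTDP1 cells/well (vehicle DMSO, no 20 nM CPT); pinned compounds; ≥48 hr at 37 °C; CellTiter-Glo luminescence as viability measure.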
LDHA inh: blocks human lactate dehydrogenase A; P00338; purified LDHA, NADH/diaphorase-resazurin fluorescence; hits give low values; activity change, % (values are at about 110 or 230 µM); actives 0.15% (n = 480,000); AID 1347041; in the data active means activity change below about -30%; inconclusive means mostly about -25% to -30%;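 further: plate controls were DMSO wells for no effect and wells without enzyme for full effect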
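Remaining NADH was detected by diaphorase (0.133 mg/mL) converting 37 µM resazurin to fluorescent resorufin, read at 0 and 20 minutes. The preceding 5-minute room-temperature reaction used 2 nM LDHA, 0.2 mM sodium pyruvate and 0.06 mM NADH at pH 7.4.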
* marks the source's active call; other numbers are inactive results; u = inconclusive; x = not tested or not shown; [ ] = remark or other dose. An excerpt weighted towards active compounds, which were near 18% of everything screened. Unless noted, the call rests on the fitted dose curve; in most records, active means well fitted curve in the direction sought with a large enough effect; inconclusive means small, poorly fitted or top-dose-only effect, or another doubt; inactive means no such curve, though single readings can be large; an effect the other way counts as inactive or inconclusive. Unless noted, on the % scale 0 is the no-effect control and ±100 the full control effect.

SMILES	Gal4-VP16 FLuc	IL1B secr inh	RORgamma inh	DT40 TDP1 CPT	DT40 TDP1 no CPT	LDHA inh
CO[C@@H](COC(N)=O)C1=C(N2CC2)C(=O)C(C)=C(N2CC2)C1=O	11.2µM*	x	u	x	x	x
O=C(CNC(=O)c1ccccc1)Nc1ccc(Br)cc1C(=O)c1ccccc1	-10.3%	-52.2*	8.2%	1.9%	u	-3.2
CCOc1ccc(NCc2cccn2-c2nnc(N3CCC(C(=O)NC(C)c4ccccc4)CC3)s2)cc1 (stereo unspecified)	x	x	x	20.6µM*	8.2µM*	-0.8
C=CC(C)=O	1.4%	x	1.9%	x	x	x
CCCNC(=O)c1c(N)n(CC2CCCO2)c2nc3ccccc3nc12 (stereo unspecified)	6.31µM*	-26.9	u	u	20.6µM*	11.2
Brc1cccc(-c2ccccc2)c1	1.0%	x	1.3%	x	x	x
CCCCCn1c(=O)c(C(=O)Nc2ccccc2Cl)c(O)c2ccccc21	-4.9%	37.3	1.2%	5.17µM*	5.17µM*	-3.6
CC1=C(C(=O)OC(C)(C)C)C2(C(=O)Nc3ccccc32)C(C(=O)OC(C)C)=C(N)O1 (stereo unspecified)	x	x	x	x	x	-12.8
O=C(OC1CCN(CCCl)CC1)C(c1ccccc1)c1ccccc1	x	-71.2*	x	16.4µM*	u	-9.1
COc1ccc(CCNC(=O)c2ccc3c(c2)N(Cc2cccc(Cl)c2)C(=O)CS3)cc1OC	x	x	x	20.6µM*	23.1µM*	2.1
COC(=O)[C@]12CCC(C)(C)C[C@H]1[C@H]1C(=O)C=C3[C@@]4(C)C=C(C#N)C(=O)C(C)(C)[C@@H]4CC[C@@]3(C)[C@]1(C)CC2	x	x	x	1.19µM*	1.06µM*	x
CC(C)(N)Cc1ccc(Cl)cc1	-9.6%	x	-1.7%[10 µM]	u	-27.5%	x
C[C@]12CCC3C(CC[C@]4(O)C[C@@H](O)CC[C@]34C=O)[C@@]1(O)CC[C@@H]2C1=CC(=O)OC1 (stereo partly specified)	-3.4%	x	-4.8%	9.44µM*	5.96µM*	x
N#CC1=C(N)Oc2nc(SCc3ccccc3Cl)nc(N)c2C1c1ccccc1F (stereo unspecified)	x	x	x	x	x	3.7
COCCCOc1ccnc(CS(=O)c2nc3ccccc3[nH]2)c1C (stereo unspecified)	-3.1%	17.4	-13.2%	23.7µM*	u	16.7
CCCCn1c(C)c(C(=O)OCC)c2cc(O)ccc21	x	x	x	x	x	11.7
COC(=O)C1=C(c2ccc(OC)c(OC)c2)C[C@@H]2CC[C@H]1N2C(=O)N1CCOCC1	x	8.6	x	20.6µM*	u	0.0
O=c1c2ccccc2nc2n1CCS2(=O)=O	u	-88.5*	-4.7%	2.91µM*	-109.4%	-0.3
CCCCn1c(-c2nonc2NC(=O)c2ccccc2Cl)nc2ccccc21	x	19.1	x	10.3µM*	23.1µM*	-1.4
CCOc1ccccc1NC(=O)c1cn(C)c2ccccc12	x	x	x	x	x	0.2
COc1cccc(NP(=O)(Oc2ccc(Cl)cc2)Oc2ccc(Cl)cc2)c1	u	u	u	u	23.1µM*	-4.3
CC(C)C1CN1CC(O)Cn1ccnc1[N+](=O)[O-] (stereo unspecified)	x	-16.7	x	18.4µM*	u	-3.1
C1CC2CCC1CNC2	x	x	x	x	x	4.3
C[C@@H]1C[C@@H](O)[C@@]2(O)[C@]13CC(=O)OC[C@]2(C)[C@@](C)(O)C(=O)C3	-1.0%	x	-6.9%	-22.2%[9.04 µM]	-20.2%[9.04 µM]	x
O=C(Nc1ccc(Br)cc1C(=O)c1ccccc1Cl)c1ccc(Br)cc1	x	x	x	4.6%	-6.7%	0.6
SMILES	Gal4-VP16 FLuc	IL1B secr inh	RORgamma inh	DT40 TDP1 CPT	DT40 TDP1 no CPT	LDHA inh
O=C1/C(=C\c2ccccc2)C[C@@]2(O)[C@H]3Cc4ccc(O)c5c4[C@@]2(CCN3CC2CC2)[C@H]1O5	x	x	x	2.06µM*	2.06µM*	x
CC(C)[C@H]1C(=O)N2CCC[C@H]2[C@]2(O)O[C@](NC(=O)[C@@H]3C[C@@H]4c5cccc6[nH]cc(c56)C[C@H]4N(C)C3)(C(C)C)C(=O)N12	x	x	x	u	18.8µM*	x
O=C(c1cn(Cc2ccccc2)c2ccccc12)N1CCC1	x	x	x	x	x	5.7
N=C1c2ccccc2CN1NC(=O)c1ccc(Br)cc1	7.8%	-102.0*	9.4%	-15.5%	2.2%	4.3
Cc1ccc2c(c1)C1CN(C)CCC1N2C(=O)Nc1cccc(Cl)c1 (stereo unspecified)	4.7%	-52.6*	6.2%	u	23.1µM*	-6.8
CCN(CC)c1ccc(/C=C/[N+](=O)[O-])cc1	-73.3%	-18.5	8.91µM*	u	16.4µM*	1.2
COc1ccc(CCNCc2ccc(Cl)cc2)cc1	x	x	x	x	x	7.5
CCCCCCC(Cl)(Cn1ccnc1)c1ccccc1 (stereo unspecified)	x	-17.9	x	u	14.6µM*	-4.9
CCCc1cc2c(n1Cc1ccco1)C(C)C1CN(C(=O)c3ccccc3)C(C)(C(=O)OC)C21 (stereo unspecified)	4.4%	x	18.8%	x	x	x
COC(=O)C1=CN(c2ccc(C(C)(C)C)cc2)C(N)=C(C#N)C1c1cccc([N+](=O)[O-])c1 (stereo unspecified)	x	-16.5	x	u	23.1µM*	-2.4
Cc1onc(-c2ccccc2)c1C(=O)Nc1ccc(S(=O)(=O)N2CCCC2)cc1	-24.7%	19.3	8.91µM*	u	-24.8%	0.8
C=C(Cl)CN1CCC(N2CCCCC2)CC1	x	x	x	x	x	1.4
COc1cc(OC2CCN(C(C)=O)CC2)ccc1C(=O)N1CCC(N2C(=O)OCc3ccccc32)CC1	3.7%	x	22.4%	x	x	x
CCc1ccc(C(=O)NCc2ccc(Cl)cc2Cl)cc1	0.3%	-52.5*	u	1.6%	-5.0%	-1.1
Fc1ccc(C[n+]2c(-c3ccccc3)cc(-c3ccccc3)cc2-c2ccccc2)cc1	x	0.0	x	1.16µM*	0.581µM*	u
